Assay results from PubChem BioAssay AID1159580 (chemical genetic matrix, 2015).
Out of some 5,500 compounds screened, about 2,000 (36%) were called active. Another 18% or so got no clear call; they are omitted. No stated cut-off is given here; in the data, active means normalized growth mostly below about 0.91 (no sharp cut-off); inconclusive means no clear call, values can overlap the other calls; inactive means mostly above about 0.92. The list shows a part of the results.

Assay: chemical genetic growth profiling, strain panel (AID 1159580);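 further: tested at 20 µM; growth read once vehicle control cultures reached saturation at 30 °C; 1 = growth at the plate median or of vehicle wells; lower values mean less growth of the strain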
Settings: growth OD

Measured: normalized growth

CC1=CC2C(C(C)C)CCC(C)(O)C2CC1 (stereo not drawn)
inactive: S. cerevisiae deletion strains, locus YJL187C, strain SWE1 (second series), hits give low values 1.01 | S. cerevisiae deletion strains, locus YJL187C, strain SWE1, hits give low values 1 | S. cerevisiae deletion strains, locus YJR043C, strain POL32, hits give low values 0.973 | S. cerevisiae deletion strains, locus YJR066W, strain TOR1, hits give low values 0.914 | S. cerevisiae deletion strains, locus YKL009W, strain mrt4, hits give low values 0.994 | S. cerevisiae deletion strains, locus YKL068W, hits give low values 0.972 | S. cerevisiae deletion strains, locus YKL085W, strain MDH1 (second series), hits give low values 0.979 | S. cerevisiae deletion strains, locus YKL085W, strain MDH1, hits give low values 0.979 | S. cerevisiae deletion strains, locus YKL160W, strain elf1, hits give low values 0.968 | S. cerevisiae deletion strains, locus YKL190W, strain CNB1, hits give low values 0.994 | S. cerevisiae deletion strains, locus YKR001C, strain vps1, hits give low values 0.989 | S. cerevisiae deletion strains, locus YKR026C, strain gcn3, hits give low values 0.993 | S. cerevisiae deletion strains, locus YKR091W, strain srl3, hits give low values 0.987 | S. cerevisiae deletion strains, locus YLL001W, strain dnm1, hits give low values 0.947 | S. cerevisiae deletion strains, locus YLL026W, hits give low values 0.988 | S. cerevisiae deletion strains, locus YLL041C, strain sdh2, hits give low values 0.995 | S. cerevisiae deletion strains, locus YLR027C, strain aat2, hits give low values 0.978 | S. cerevisiae deletion strains, locus YLR039C, strain RIC1, hits give low values 0.913 | S. cerevisiae deletion strains, locus YLR058C, strain SHM2, hits give low values 0.98 | S. cerevisiae deletion strains, locus YLR102C, strain apc9, hits give low values 0.989 | S. cerevisiae deletion strains, locus YLR113W, strain HOG1, hits give low values 0.887 | S. cerevisiae deletion strains, locus YLR221C, strain rsa3, hits give low values 0.986 | S. cerevisiae deletion strains, locus YLR258W, strain gsy2, hits give low values 0.971 | S. cerevisiae deletion strains, locus YLR268W, strain sec22, hits give low values 0.949 | S. cerevisiae deletion strains, locus YLR320W, strain mms22, hits give low values 0.966 | S. cerevisiae deletion strains, locus YLR330W, strain CHS5, hits give low values 0.982 | S. cerevisiae deletion strains, locus YLR342W, strain FKS1, hits give low values 0.983 | S. cerevisiae deletion strains, locus YLR357W, strain rsc2, hits give low values 1.08 | S. cerevisiae deletion strains, locus YLR370C, strain arc18, hits give low values 0.984 | S. cerevisiae deletion strains, locus YLR371W, strain rom2, hits give low values 1.01 | S. cerevisiae deletion strains, locus YLR384C, strain iki3, hits give low values 0.991 | S. cerevisiae deletion strains, locus YLR418C, strain cdc73, hits give low values 0.966 | S. cerevisiae deletion strains, locus YML016C, strain PPZ1, hits give low values 0.992 | S. cerevisiae deletion strains, locus YML032C, strain rad52, hits give low values 0.971 | S. cerevisiae deletion strains, locus YML120C, strain ndi1, hits give low values 0.966 | S. cerevisiae deletion strains, locus YML124C, strain tub3, hits give low values 0.985 | S. cerevisiae deletion strains, locus YMR058W, strain fet3, hits give low values 1.01 | S. cerevisiae deletion strains, locus YMR078C, strain ctf18, hits give low values 0.981 | S. cerevisiae deletion strains, locus YMR125W, strain sto1, hits give low values 1.02 | S. cerevisiae deletion strains, locus YMR129W, hits give low values 0.982 | S. cerevisiae deletion strains, locus YMR205C, strain PFK2, hits give low values 0.949 | S. cerevisiae deletion strains, locus YMR223W, strain ubp8, hits give low values 0.964 | S. cerevisiae deletion strains, locus YMR231W, strain pep5, hits give low values 0.994 | S. cerevisiae deletion strains, locus YMR307W, strain GAS1, hits give low values 0.993 | S. cerevisiae deletion strains, locus YNL067W, strain RPL9B, hits give low values 1.02 | S. cerevisiae deletion strains, locus YNL128W, strain TEP1, hits give low values 0.962 | S. cerevisiae deletion strains, locus YNL183C, strain NPR1, hits give low values 0.911 | S. cerevisiae deletion strains, locus YNL209W, strain ssb2, hits give low values 0.984 | S. cerevisiae deletion strains, locus YNL233W, strain BNI4, hits give low values 1.01 | S. cerevisiae deletion strains, locus YNL248C, strain rpa49, hits give low values 1.03 | S. cerevisiae deletion strains, locus YNL250W, strain rad50, hits give low values 0.952 | S. cerevisiae deletion strains, locus YNL271C, strain bni1, hits give low values 0.986 | S. cerevisiae deletion strains, locus YNL298W, strain CLA4, hits give low values 0.983 | S. cerevisiae deletion strains, locus YNL307C, strain MCK1, hits give low values 0.986 | S. cerevisiae deletion strains, locus YNL322C, strain KRE1 (second series), hits give low values 0.975 | S. cerevisiae deletion strains, locus YNL322C, strain KRE1, hits give low values 0.984 | S. cerevisiae deletion strains, locus YNR049C, strain mso1, hits give low values 0.998 | S. cerevisiae deletion strains, locus YNR052C, strain pop2, hits give low values 1 | S. cerevisiae deletion strains, locus YOL012C, strain htz1 1.19 | S. cerevisiae deletion strains, locus YOL147C, strain pex11, hits give low values 0.982 | S. cerevisiae deletion strains, locus YOR001W, strain rrp6, hits give low values 0.989 | S. cerevisiae deletion strains, locus YOR061W, strain CKA2, hits give low values 0.966 | S. cerevisiae deletion strains, locus YOR069W, strain VPS5, hits give low values 0.989 | S. cerevisiae deletion strains, locus YOR070C, strain gyp1, hits give low values 0.975 | S. cerevisiae deletion strains, locus YOR080W, strain dia2, hits give low values 0.993 | S. cerevisiae deletion strains, locus YOR083W, strain WHI5, hits give low values 0.964 | S. cerevisiae deletion strains, locus YOR106W, strain vam3, hits give low values 0.997 | S. cerevisiae deletion strains, locus YOR136W, strain idh2, hits give low values 0.968 | S. cerevisiae deletion strains, locus YOR144C, strain elg1, hits give low values 0.985 | S. cerevisiae deletion strains, locus YOR184W, strain ser1, hits give low values 0.933 | S. cerevisiae deletion strains, locus YOR231W, strain MKK1, hits give low values 0.911 | S. cerevisiae deletion strains, locus YOR265W, strain rbl2, hits give low values 0.978 | S. cerevisiae deletion strains, locus YOR270C, strain vph1, hits give low values 0.959 | S. cerevisiae deletion strains, locus YOR290C, strain snf2, hits give low values 0.997 | S. cerevisiae deletion strains, locus YOR316C, strain cot1, hits give low values 0.989 | S. cerevisiae deletion strains, locus YPL051W, strain arl3, hits give low values 0.946 | S. cerevisiae deletion strains, locus YPL078C, strain atp4, hits give low values 0.957 | S. cerevisiae deletion strains, locus YPL106C, strain sse1, hits give low values 1 | S. cerevisiae deletion strains, locus YPL240C, strain hsp82, hits give low values 0.987 | S. cerevisiae deletion strains, locus YPL256C, strain CLN2, hits give low values 0.915 | S. cerevisiae deletion strains, locus YPR119W, strain clb2, hits give low values 0.985 | S. cerevisiae deletion strains, locus YPR141C, strain kar3, hits give low values 0.97 | S. cerevisiae deletion strains, locus YPR163C, strain tif3, hits give low values 0.99 | S. cerevisiae deletion strains, locus YPR167C, strain met16, hits give low values 0.987 | S. cerevisiae deletion strains, strain wtn01, hits give low values 0.964 | S. cerevisiae strains, strain wild type, hits give low values 0.969
active: S. cerevisiae deletion strains, locus YLR262C, strain YPT6 (second series), hits give low values 0.81 | S. cerevisiae deletion strains, locus YNL071W, strain lat1, hits give low values 0.876
